Reference: ChEMBL document CHEMBL1961873, “Compounds: GSK PKIS; Assays: Nanosyn kinase panel” (2012)

Key:
[1] = target: T1, Tyrosine-protein kinase receptor TYRO3 (Homo sapiens) (UniProt Q06418); settings: at 1 µM
T1 sequence (whole entry): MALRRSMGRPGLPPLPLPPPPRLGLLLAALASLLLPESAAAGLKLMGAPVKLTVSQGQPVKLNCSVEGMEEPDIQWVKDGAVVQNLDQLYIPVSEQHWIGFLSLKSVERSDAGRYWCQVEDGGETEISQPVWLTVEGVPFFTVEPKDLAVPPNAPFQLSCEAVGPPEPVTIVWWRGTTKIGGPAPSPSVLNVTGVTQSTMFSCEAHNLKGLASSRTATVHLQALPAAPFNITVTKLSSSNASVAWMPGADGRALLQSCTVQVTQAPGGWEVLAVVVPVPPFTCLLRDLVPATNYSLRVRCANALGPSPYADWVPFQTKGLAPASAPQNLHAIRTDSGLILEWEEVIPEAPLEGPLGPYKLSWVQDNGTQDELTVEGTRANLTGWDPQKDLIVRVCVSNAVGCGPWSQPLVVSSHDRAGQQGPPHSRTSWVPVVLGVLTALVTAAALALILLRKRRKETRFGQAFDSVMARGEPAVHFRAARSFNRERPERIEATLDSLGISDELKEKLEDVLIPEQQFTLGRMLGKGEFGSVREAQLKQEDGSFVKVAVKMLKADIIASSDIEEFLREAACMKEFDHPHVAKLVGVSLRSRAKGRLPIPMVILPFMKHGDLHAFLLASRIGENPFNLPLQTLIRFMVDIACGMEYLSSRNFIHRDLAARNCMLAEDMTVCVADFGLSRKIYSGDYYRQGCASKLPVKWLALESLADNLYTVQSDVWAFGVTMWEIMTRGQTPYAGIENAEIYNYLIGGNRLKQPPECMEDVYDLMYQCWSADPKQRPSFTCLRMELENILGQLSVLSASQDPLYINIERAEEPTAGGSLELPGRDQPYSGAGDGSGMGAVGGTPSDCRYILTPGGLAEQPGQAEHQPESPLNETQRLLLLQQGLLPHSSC

[2] = target: Tyrosine-protein kinase Yes (Homo sapiens) (UniProt P07947); settings: at 0.1 µM
[3] = target: Tyrosine-protein kinase Yes (Homo sapiens) (UniProt P07947); settings: at 1 µM
[4] = target: T2, Tyrosine-protein kinase ZAP-70 (Homo sapiens) (UniProt P43403); settings: at 0.1 µM
T2 sequence (whole entry): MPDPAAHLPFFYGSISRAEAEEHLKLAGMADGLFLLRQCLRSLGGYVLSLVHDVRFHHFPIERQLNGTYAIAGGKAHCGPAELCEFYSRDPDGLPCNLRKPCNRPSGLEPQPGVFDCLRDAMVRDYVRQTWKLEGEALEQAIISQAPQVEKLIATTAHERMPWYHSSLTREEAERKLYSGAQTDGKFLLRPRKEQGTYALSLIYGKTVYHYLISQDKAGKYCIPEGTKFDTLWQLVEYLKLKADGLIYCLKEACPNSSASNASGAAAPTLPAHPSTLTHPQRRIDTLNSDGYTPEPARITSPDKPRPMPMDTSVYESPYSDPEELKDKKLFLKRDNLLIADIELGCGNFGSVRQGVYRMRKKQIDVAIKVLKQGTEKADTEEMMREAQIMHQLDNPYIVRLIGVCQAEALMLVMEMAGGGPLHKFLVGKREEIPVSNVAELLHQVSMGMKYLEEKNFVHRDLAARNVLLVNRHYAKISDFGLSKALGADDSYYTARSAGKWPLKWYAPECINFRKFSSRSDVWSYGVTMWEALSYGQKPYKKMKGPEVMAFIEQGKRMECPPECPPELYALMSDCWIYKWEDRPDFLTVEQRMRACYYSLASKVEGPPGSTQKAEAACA

[5] = target: T2, Tyrosine-protein kinase ZAP-70 (Homo sapiens); settings: at 1 µM
[6] = target: Serine/threonine-protein kinase B-raf (Homo sapiens) (UniProt P15056); settings: at 0.1 µM
[7] = target: Serine/threonine-protein kinase B-raf (Homo sapiens) (UniProt P15056); settings: at 1 µM
[8] = test system: Serine/threonine-protein kinase B-raf (Homo sapiens), P15056 [V600E]; settings: at 0.1 µM
[9] = test system: Serine/threonine-protein kinase B-raf (Homo sapiens), P15056 [V600E]; settings: at 1 µM
[10] = target: RAF proto-oncogene serine/threonine-protein kinase (Homo sapiens) (UniProt P04049); settings: at 0.1 µM
[11] = target: RAF proto-oncogene serine/threonine-protein kinase (Homo sapiens) (UniProt P04049); settings: at 1 µM
[12] = target: T3, Interleukin-1 receptor-associated kinase 4 (Homo sapiens) (UniProt Q9NWZ3); settings: at 0.1 µM
T3 sequence (whole entry): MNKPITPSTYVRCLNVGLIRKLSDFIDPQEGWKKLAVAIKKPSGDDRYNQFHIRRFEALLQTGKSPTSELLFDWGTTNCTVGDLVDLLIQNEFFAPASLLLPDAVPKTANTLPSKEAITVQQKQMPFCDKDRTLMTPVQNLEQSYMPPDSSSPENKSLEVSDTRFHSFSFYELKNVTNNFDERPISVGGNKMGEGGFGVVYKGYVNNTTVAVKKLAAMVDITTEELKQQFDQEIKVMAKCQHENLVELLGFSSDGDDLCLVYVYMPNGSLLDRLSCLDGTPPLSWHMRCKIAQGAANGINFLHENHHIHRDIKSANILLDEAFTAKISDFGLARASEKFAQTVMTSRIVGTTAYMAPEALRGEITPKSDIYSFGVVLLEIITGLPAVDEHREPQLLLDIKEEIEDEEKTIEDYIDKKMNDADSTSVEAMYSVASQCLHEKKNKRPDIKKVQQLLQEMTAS

[13] = target: T3, Interleukin-1 receptor-associated kinase 4 (Homo sapiens); settings: at 1 µM
[14] = target: Leucine-rich repeat serine/threonine-protein kinase 2 (Homo sapiens) (UniProt Q5S007); settings: at 0.1 µM
[15] = target: Leucine-rich repeat serine/threonine-protein kinase 2 (Homo sapiens) (UniProt Q5S007); settings: at 1 µM
[16] = test system: Leucine-rich repeat serine/threonine-protein kinase 2 (Homo sapiens), Q5S007 [G2019S]; settings: at 0.1 µM
[17] = test system: Leucine-rich repeat serine/threonine-protein kinase 2 (Homo sapiens), Q5S007 [G2019S]; settings: at 1 µM

Chain of Tyrosine-protein kinase Yes (Homo sapiens) (P07947 2-543 limits assumed): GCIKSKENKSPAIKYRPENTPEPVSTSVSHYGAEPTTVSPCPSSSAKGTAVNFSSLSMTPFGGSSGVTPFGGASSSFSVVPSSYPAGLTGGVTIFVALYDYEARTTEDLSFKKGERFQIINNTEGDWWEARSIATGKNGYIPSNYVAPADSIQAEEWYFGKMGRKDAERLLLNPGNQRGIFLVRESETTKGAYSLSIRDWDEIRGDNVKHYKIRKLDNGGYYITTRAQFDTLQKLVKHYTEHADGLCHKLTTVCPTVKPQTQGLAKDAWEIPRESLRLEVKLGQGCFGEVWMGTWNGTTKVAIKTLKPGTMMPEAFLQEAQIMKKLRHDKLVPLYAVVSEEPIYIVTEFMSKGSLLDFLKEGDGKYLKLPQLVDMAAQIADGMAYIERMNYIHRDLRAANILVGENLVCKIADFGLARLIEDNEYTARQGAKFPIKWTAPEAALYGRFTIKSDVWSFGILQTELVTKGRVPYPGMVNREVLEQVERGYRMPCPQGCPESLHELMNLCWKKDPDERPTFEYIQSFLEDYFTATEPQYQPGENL
Chain of Leucine-rich repeat serine/threonine-protein kinase 2 (Homo sapiens) (Q5S007 whole entry): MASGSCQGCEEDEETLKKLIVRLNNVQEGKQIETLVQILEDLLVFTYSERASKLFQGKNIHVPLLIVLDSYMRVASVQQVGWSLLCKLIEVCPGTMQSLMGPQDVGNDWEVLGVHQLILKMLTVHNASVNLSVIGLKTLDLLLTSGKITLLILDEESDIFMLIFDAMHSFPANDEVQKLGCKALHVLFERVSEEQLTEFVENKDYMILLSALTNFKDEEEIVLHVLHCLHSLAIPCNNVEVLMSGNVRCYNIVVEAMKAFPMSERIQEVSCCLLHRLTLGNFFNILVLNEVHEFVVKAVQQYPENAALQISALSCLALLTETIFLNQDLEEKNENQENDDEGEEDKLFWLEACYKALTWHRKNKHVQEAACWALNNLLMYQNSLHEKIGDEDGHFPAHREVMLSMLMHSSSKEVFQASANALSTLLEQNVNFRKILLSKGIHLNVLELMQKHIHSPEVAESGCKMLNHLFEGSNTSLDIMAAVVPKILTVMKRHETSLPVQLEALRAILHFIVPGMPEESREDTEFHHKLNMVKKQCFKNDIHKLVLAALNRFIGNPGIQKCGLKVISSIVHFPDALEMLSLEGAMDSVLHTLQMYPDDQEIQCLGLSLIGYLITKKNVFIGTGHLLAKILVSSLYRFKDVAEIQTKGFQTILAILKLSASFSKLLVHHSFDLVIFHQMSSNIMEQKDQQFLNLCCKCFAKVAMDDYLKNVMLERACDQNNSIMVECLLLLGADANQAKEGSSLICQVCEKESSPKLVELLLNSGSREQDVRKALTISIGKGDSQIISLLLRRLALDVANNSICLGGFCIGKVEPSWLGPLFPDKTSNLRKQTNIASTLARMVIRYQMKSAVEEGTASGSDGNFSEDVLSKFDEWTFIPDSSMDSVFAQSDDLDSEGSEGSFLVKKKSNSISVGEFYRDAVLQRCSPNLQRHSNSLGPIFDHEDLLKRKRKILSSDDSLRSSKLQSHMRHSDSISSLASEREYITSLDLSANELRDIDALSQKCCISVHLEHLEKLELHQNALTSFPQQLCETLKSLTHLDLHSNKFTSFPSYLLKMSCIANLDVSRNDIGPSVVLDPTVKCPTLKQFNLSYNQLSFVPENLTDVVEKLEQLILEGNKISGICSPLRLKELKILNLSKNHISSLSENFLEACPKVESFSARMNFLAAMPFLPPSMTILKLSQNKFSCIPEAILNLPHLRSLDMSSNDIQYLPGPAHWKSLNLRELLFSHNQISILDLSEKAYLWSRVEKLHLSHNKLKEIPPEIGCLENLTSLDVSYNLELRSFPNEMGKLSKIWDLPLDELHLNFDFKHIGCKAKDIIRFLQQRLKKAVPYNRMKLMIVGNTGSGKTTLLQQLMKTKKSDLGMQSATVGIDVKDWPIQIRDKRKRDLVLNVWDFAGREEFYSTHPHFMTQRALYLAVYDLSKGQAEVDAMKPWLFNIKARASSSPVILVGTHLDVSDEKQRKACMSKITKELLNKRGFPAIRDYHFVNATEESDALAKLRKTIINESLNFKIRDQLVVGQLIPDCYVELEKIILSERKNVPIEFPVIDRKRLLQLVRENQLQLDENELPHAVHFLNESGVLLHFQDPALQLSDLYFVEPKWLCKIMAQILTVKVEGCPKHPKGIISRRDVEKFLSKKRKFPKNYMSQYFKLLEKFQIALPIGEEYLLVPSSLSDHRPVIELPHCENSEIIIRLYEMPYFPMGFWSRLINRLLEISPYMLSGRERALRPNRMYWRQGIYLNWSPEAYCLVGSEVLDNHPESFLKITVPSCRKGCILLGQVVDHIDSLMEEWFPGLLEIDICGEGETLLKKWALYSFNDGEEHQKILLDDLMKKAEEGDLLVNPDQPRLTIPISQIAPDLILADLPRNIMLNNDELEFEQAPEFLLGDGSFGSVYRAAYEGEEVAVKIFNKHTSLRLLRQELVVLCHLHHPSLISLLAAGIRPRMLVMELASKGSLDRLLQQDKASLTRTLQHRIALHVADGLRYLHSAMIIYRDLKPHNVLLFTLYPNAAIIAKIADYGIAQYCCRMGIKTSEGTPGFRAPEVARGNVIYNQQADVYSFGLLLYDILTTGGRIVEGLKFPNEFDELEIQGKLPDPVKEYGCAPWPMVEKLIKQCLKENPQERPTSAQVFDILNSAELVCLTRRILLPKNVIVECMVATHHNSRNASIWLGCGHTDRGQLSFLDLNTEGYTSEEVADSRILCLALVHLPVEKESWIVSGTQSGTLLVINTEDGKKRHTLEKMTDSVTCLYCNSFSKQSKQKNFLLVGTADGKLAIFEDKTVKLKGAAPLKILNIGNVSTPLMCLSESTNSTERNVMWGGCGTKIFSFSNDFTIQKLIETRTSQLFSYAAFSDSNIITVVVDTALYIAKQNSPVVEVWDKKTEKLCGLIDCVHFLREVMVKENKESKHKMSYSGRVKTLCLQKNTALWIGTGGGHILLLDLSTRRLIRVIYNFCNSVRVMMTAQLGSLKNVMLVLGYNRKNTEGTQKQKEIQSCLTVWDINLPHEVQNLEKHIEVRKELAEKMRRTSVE
Chain of RAF proto-oncogene serine/threonine-protein kinase (Homo sapiens) (P04049 whole entry): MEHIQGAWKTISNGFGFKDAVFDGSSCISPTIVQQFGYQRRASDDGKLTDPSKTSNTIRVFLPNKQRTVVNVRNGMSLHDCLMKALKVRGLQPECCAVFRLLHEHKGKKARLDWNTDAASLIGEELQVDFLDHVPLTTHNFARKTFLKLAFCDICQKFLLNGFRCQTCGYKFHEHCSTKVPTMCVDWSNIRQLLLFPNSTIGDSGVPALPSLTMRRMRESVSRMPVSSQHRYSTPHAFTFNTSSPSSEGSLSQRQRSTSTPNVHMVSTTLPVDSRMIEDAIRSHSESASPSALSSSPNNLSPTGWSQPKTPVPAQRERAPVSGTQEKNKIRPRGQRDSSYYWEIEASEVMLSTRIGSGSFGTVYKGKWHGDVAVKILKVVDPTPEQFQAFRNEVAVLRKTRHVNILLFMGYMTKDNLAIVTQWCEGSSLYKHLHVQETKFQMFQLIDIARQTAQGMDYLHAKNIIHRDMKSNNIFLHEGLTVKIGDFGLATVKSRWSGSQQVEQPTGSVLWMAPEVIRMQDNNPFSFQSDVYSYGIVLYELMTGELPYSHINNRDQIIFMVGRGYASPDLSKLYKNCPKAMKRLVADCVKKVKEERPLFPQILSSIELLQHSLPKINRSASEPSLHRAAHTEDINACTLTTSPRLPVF
Chain of Serine/threonine-protein kinase B-raf (Homo sapiens) (P15056 whole entry): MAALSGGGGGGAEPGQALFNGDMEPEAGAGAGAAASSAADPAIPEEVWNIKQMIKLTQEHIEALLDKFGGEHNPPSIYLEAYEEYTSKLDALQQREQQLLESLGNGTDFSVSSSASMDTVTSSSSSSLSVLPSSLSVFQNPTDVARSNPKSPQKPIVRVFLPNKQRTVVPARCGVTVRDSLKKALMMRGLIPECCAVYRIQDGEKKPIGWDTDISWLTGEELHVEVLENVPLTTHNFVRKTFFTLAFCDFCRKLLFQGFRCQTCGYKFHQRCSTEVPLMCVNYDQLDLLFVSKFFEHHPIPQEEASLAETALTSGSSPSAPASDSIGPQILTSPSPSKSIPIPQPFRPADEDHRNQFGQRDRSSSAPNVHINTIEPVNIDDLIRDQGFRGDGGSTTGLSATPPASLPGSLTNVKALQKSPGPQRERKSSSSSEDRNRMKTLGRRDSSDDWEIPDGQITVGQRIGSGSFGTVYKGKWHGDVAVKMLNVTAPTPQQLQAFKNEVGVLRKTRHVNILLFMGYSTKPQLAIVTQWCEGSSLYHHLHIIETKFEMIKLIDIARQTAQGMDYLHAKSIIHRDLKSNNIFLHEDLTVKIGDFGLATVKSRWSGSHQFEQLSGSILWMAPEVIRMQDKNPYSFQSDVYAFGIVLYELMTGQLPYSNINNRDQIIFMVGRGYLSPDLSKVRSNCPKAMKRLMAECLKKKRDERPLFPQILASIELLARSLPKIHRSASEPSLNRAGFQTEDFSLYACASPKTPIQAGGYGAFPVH
Chain of Leucine-rich repeat serine/threonine-protein kinase 2 (Homo sapiens), Q5S007 [G2019S] (Q5S007 whole entry G2019S): as the sequence (Q5S007 whole entry) above, with G2019S counted along it
Chain of Serine/threonine-protein kinase B-raf (Homo sapiens), P15056 [V600E] (P15056 whole entry V600E): as the sequence (P15056 whole entry) above, with V600E counted along it

Structure (SMILES) | inhibition [1] [%] | inhibition [2] [%] | inhibition [3] [%] | inhibition [4] [%] | inhibition [5] [%] | inhibition [6] [%] | inhibition [7] [%] | inhibition [8] [%] | inhibition [9] [%] | inhibition [10] [%] | inhibition [11] [%] | inhibition [12] [%] | inhibition [13] [%] | inhibition [14] [%] | inhibition [15] [%] | inhibition [16] [%] | inhibition [17] [%]
CCc1nccc2c1nc(-c1nonc1N)n2CC | -0.82 | 0.39 | 1.95 | 1.4 | 0.96 | -0.39 | 1.49 | 0.46 | 1.01 | -4.45 | -5.16 | 2.27 | -1.82 | 0.68 | 2.47 | 0.78 | 2.99
COc1cccc(/C=N/Nc2ncnc3c2cnn3-c2cccc(OC)c2)c1 | 4.49 | 2.39 | 8.43 | 1.23 | 2.81 | 4.82 | 6.54 | 4.25 | 4.68 | 1.07 | -1.82 | 1.63 | 2.48 | -1.62 | 0.55 | 0.17 | 5.07
COc1cc2ncn(-c3cc(OCc4cccs4)c(C(N)=O)s3)c2cc1OC | 8.04 | 4.84 | 21.2 | -0.46 | 3.04 | 1.7 | 0.38 | 2.45 | 0.77 | 1.73 | 6.17 | -3.1 | 1.66 | 2.29 | 9.04 | 15.9 | 54
CS(=O)(=O)CCNCc1ccc(-c2ccc3ncnc(Nc4ccc(OCc5ccccc5)c(Br)c4)c3c2)o1 | 2.72 | 4.45 | 20.7 | -2.48 | -1.83 | 4.73 | 4.32 | 3.23 | 2.38 | 3.26 | 3.63 | 0.92 | 1.52 | -4.59 | -6.11 | -1.19 | -0.13
COc1cc(C)c(N(C)C(=O)CN(C)C)cc1Nc1nc(Nc2cccc(F)c2C(N)=O)c2cc[nH]c2n1 | -0.84 | 0.04 | -3.38 | -1.25 | -6.34 | 1.62 | 3.95 | 2.25 | 3.53 | -0.36 | -0.93 | -1.54 | 1.55 | 20.4 | 18.8 | 45.5 | 57.7
CCS(=O)(=O)c1ccc(OC)c(Nc2ncc(-c3cccc(-c4ccccc4F)c3)o2)c1 | 19.6 | 25.7 | 73 | 1.06 | -0.05 | 1.09 | 1.46 | 0.74 | 1.89 | -0.07 | -8.29 | 1.45 | 0.38 | 1.95 | 11.6 | 4.86 | 19.5
COc1cc(N2CCN(C(C)C)CC2)ccc1Nc1nc(Nc2ccc(F)cc2C(=O)NC[C@@H](O)CO)c2cc[nH]c2n1 | 5.76 | 1.99 | 12.3 | -0.52 | 5.52 | 6.98 | 5.88 | 7.48 | 4.83 | -2.46 | 2.01 | 3.02 | 2.5 | 10.5 | 14.5 | 48.9 | 55.5
CCc1cccc(CC)c1/C=C/c1cncc(C(=O)NC)c1 | 2.78 | 3.04 | -1.48 | 0.45 | 0.77 | 3.23 | 2.6 | 2.71 | 2.87 | 5.4 | -1.79 | -3.49 | 1.51 | 3.05 | 4.51 | 2.33 | 7.93
FC(F)(F)c1cccc(Nc2nccc(-c3cnn4nc(-c5ccccc5)ccc34)n2)c1 | 0.62 | 2.51 | 24.8 | 0.98 | 2.56 | 3.36 | 4.64 | 2.72 | 4.02 | -0.56 | -0.15 | 0.01 | 0.27 | 2 | -0.41 | 2.35 | 4.67
Fc1ccc(-c2c(-c3ccncc3)nc3n2CCS3)cc1 | 1.69 | 2.78 | 5.33 | 0.51 | -2.36 | 4.16 | 4.3 | 3.07 | 4.28 | 2.08 | -2.98 | 1.96 | 1.7 | -3.32 | -2.49 | -1.05 | 0.48
CN(C)c1ccc2c(c1)/C(=C/Nc1ccc(S(N)(=O)=O)cc1)C(=O)N2 | 7.48 | 2.8 | 14.3 | 2.05 | 5.7 | 2.49 | 4.91 | 2.9 | 5 | 3.91 | -6.53 | 2.88 | 0.86 | 5.77 | 16.7 | 7.03 | 36.4
COC(=O)Nc1nc2ccc(Sc3ccc(NC(=O)Nc4cc(C(F)(F)F)ccc4F)cc3)cc2[nH]1 | 21.9 | -0.49 | 5.58 | 3.14 | -0.65 | 1.01 | 14.8 | -0.53 | 17.5 | -1.08 | 50 | -0.12 | 0.72 | 0.83 | 9.98 | 0.3 | 4.85
N#Cc1ccc(Oc2nccc(-c3c(-c4ccc(F)cc4)ncn3C3CCNCC3)n2)cc1 | 3.55 | 3.38 | 3.87 | -0.57 | 1.9 | 6.93 | 6.24 | 4.98 | 4.44 | -1.66 | -0.95 | 2.17 | 2.43 | 2.8 | 3.91 | 4.91 | 4.95
CN1CCN(CCCNc2nc3ccc(Oc4ccc(NC(=O)Nc5cc(C(F)(F)F)ccc5F)cc4)cc3[nH]2)CC1 | 19.1 | -0.61 | -1.74 | -0.98 | 2.82 | 2.28 | 13.7 | 2.94 | 16.6 | 2.41 | -5.93 | -3.98 | 1.11 | 0.2 | 9.72 | 0.21 | 4.43
NC(=O)c1cc(-c2ccncc2)cc(-c2ccccc2)c1N | 3.61 | 7.5 | 36 | 4.11 | 29 | 8.42 | 8.98 | 8.18 | 8.65 | 1.06 | -6.49 | 2.85 | 2.52 | 3.59 | 8.2 | 4.3 | 12.3
